Results filed as inconclusive are left out. Active and inactive are the calls of the source.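 The calls were made as follows, unless noted: active = response below a set limit, under 55% cells CD8-positive and vesicle-bound, and CD8 cells' 90th-percentile brightness under 279; inactive = the rest.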
Columns and labels:
[1] = rapamycin-like changes in RPL19A-GFP expression – cell-based, S. cerevisiae, multiplex flow cytometry, primary screen (AID 1862; in the data active = percent of DMSO control GFP below about 86%;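 also: lower values mimic rapamycin by blocking the RPL19A rise seen in DMSO cells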); details: S. cerevisiae RPL19A-GFP strain, flow cytometry fluorescence, 3 h; at 10 µM; stronger effect = lower value
[2] = TOR pathway GLN3 branch reporter MEP2-GFP changes – S. cerevisiae, multiplex flow cytometry, primary screen (AID 1867;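 active = GFP response, as percent of the DMSO control, above the screen-wide mean plus 3 SD, about 139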;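 also: median GFP channel fluorescence of barcode-gated MEP2-GFP cells measured by flow cytometry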); details: S. cerevisiae MEP2-GFP strain, 3 h, at 10 µM, stronger effect = higher value, 100% means same as DMSO wells
[3] = TOR pathway RTG branch CIT2 reporter changes – S. cerevisiae, GFP fusion, multiplex flow cytometry, primary screen (AID 1870;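 active = percent response above a set limit, the screen-wide mean plus 3 SD, cut at about 130% in these data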;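 also: barcoded CIT2-GFP strain pooled with four other GFP strains with rapamycin as positive control; median GFP fluorescence per well over plate mean of DMSO wells so 100% = DMSO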); details: S. cerevisiae CIT2-GFP expression, 3 h, at 10 µM, stronger effect = higher value
[4] = TOR pathway LAP4-GFP level changes – S. cerevisiae, multiplex flow cytometry, primary screen (AID 1873;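 active = GFP signal, as percent of the solvent control, above the screen mean plus 3 SD, about 149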); details: S. cerevisiae LAP4-GFP expression, 3 h, at 10 µM, stronger effect = higher value
[5] = yeast AGP1-GFP level changes, GLN3 branch – cell-based, multiplex flow cytometry, S. cerevisiae, primary screen (AID 1887;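 active = GFP signal above the screen-wide mean plus 3 SD, that is over about 124.5% of the solvent control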;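 also: AGP1-GFP fusion strain of S. cerevisiae within a five-strain barcoded multiplex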); details: 3 h, at 10 µM, stronger effect = higher value
[6] = reduced mouse 2C T cell binding to pMHC/ICAM-1 vesicles – MLPCN validation set, flow cytometry, LFA-1/ICAM-1 modulator project, pilot screen (AID 2523); details: 2C mouse CD8+ T cells, at 7 µM, stronger effect = lower value; double positive events: measured here: CD8+/vesicle+ event percentage;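 as to vesicle binding response: mean PE anti-B7-1 fluorescence of CD8+ cells relative to row control; 100% = QL9-loaded vesicles with DMSO vehicle in the same plate row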
[7] = target: Integrin beta-1 (Homo sapiens) + Integrin alpha-4 (Homo sapiens) (UniProt P13612+P05556); assay: alpha4beta1 integrin LIBS antibody binding reduction – U937 cells, HUTS-21 mAb, flow cytometry, validation set, VLA-4 allosteric modulator project, pilot screen (AID 2674;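 active = inhibition above 50%, about 3 SD of the validation set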;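 also: antibody binding induced by the VLA-4 ligand LDV present at three times its Kd; 0% = LDV ligand with antibody and no compound and 100% = antibody without LDV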); details: HUTS-21 LIBS mAb binding, at 6.7 µM, stronger effect = higher value, binding induced by LDV ligand
Integrin beta-1 (Homo sapiens) + Integrin alpha-4 (Homo sapiens), sequence (P05556 whole entry, looked up): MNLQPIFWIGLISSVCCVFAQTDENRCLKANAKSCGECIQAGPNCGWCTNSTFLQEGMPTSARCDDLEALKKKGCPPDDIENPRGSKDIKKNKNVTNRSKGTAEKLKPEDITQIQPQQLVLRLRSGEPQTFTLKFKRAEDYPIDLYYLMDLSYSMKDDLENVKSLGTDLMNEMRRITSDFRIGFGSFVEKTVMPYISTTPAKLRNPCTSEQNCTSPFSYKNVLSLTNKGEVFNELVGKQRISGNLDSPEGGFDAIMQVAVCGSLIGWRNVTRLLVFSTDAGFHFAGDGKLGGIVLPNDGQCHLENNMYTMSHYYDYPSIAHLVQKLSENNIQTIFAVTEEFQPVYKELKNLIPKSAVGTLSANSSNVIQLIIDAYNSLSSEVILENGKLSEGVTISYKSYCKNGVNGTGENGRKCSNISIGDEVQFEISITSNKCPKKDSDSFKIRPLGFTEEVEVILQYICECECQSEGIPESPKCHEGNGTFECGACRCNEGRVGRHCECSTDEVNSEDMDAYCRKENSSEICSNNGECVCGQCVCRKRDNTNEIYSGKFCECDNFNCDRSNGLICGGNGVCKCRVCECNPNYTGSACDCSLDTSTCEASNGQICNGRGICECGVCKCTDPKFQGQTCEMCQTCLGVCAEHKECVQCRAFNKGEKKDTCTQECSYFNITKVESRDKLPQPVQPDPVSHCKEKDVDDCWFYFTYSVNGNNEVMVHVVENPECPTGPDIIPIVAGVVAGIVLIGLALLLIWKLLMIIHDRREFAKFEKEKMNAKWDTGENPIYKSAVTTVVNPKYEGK
Integrin beta-1 (Homo sapiens) + Integrin alpha-4 (Homo sapiens), sequence (P13612 whole entry, looked up): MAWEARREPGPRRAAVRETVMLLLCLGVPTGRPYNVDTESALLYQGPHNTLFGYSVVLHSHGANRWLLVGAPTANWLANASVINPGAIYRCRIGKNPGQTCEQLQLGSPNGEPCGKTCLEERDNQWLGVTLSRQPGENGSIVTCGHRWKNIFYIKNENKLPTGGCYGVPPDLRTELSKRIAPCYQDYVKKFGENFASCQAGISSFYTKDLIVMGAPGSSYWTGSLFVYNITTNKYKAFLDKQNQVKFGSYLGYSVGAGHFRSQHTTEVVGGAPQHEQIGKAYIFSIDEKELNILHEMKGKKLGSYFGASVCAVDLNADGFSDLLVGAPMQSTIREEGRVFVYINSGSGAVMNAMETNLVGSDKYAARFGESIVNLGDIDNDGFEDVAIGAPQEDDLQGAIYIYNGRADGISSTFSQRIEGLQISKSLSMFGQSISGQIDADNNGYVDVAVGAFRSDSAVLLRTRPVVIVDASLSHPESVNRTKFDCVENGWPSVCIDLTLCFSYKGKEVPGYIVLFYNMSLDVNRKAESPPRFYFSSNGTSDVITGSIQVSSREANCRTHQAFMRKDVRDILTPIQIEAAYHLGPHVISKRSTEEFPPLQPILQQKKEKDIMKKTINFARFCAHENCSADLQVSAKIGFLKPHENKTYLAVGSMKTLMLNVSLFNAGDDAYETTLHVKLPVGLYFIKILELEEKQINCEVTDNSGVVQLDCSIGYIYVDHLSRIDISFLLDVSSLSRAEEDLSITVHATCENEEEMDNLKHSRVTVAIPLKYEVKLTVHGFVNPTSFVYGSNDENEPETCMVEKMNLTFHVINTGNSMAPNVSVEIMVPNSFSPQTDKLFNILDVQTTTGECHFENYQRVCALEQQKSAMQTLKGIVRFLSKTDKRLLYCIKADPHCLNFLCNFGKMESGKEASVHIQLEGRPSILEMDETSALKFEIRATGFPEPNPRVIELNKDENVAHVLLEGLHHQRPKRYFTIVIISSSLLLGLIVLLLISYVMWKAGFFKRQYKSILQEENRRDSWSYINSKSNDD

[8] = calorie-restriction mimetic ROS inhibitors, yeast – validation compound set, pilot screen (AID 2706;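 active = superoxide response below 65% of plate, a cut near 3 SD across the whole screen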;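 also: yeast exposed to compound for one week at 30 degrees C before staining; 100% = mean of all compound wells on the same plate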); details: S. cerevisiae aging, superoxide DHE fluorescence; at 10 µM; stronger effect = lower value
[9] = target: Beta-adrenergic receptor kinase 1 (Homo sapiens) (UniProt P25098); assay: GRK2 binders displacing RNA aptamer, biochemical, validation, human GRK2, bead flow cytometry (AID 488806;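 active = aptamer binding inhibition above 30%, about 3 SD of noise from non-fluorescent compounds; inactive = inhibition at or below 30%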); details: bead-bound GRK2, FAM-aptamer displacement, at 10 µM, stronger effect = higher value
Beta-adrenergic receptor kinase 1 (Homo sapiens), sequence (P25098 whole entry, looked up): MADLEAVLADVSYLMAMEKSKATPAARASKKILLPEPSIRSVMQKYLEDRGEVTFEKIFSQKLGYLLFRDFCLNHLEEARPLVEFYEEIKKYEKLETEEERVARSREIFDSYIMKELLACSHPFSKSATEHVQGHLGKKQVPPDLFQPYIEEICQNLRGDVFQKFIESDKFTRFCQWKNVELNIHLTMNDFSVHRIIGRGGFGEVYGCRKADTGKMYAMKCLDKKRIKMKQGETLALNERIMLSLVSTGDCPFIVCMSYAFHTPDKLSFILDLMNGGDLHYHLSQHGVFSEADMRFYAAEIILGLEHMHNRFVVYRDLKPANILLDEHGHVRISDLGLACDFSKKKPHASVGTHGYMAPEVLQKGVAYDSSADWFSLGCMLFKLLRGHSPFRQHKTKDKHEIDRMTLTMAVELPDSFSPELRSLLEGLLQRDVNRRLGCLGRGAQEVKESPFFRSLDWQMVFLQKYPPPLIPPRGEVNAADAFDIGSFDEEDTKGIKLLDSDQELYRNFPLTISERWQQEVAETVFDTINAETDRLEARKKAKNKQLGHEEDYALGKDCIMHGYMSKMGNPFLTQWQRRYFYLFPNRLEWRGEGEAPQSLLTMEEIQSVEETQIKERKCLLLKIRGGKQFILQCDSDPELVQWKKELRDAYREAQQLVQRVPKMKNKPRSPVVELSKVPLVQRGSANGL

[10] = target: Beta-2 adrenergic receptor (Homo sapiens) (UniProt P07550); assay: agonist-induced loss of surface beta2AR – cell-based, FAP fluorogen, flow cytometry, validation set, pilot screen (AID 504459;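 active = percent response above 42, roughly 3 SD of non-fluorescent test compounds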;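 also: agonist-driven loss of surface beta2AR via internalization measured by FAP dye flow cytometry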); details: Am2.2-beta2AR cells, at 10 µM, stronger effect = higher value
Beta-2 adrenergic receptor (Homo sapiens), sequence (P07550 whole entry, looked up): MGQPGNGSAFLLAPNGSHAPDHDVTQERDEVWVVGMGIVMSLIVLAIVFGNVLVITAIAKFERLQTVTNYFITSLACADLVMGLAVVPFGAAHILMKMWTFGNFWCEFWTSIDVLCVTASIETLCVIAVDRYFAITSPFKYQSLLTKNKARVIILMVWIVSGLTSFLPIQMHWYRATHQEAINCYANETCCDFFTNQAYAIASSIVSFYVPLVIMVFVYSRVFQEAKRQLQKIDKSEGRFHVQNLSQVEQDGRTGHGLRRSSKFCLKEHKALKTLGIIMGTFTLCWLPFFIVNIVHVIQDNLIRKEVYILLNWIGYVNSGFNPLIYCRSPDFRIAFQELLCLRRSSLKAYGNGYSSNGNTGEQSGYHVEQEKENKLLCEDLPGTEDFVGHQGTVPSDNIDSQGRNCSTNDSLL

[11] = target: AP-2 complex subunit beta (Homo sapiens) (UniProt P63010); assay: beta-arrestin/AP2 interaction blockers – biochemical, validation set, GST-AP2 beads, flow cytometry, pilot screen (AID 504541;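 active = inhibition above 54%, about 3 SD of non-fluorescent compounds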;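 also: AP2 carries R879A mutation and is captured from E. coli lysate; bead-bound FITC arrestin peptide fluorescence measuring arrestin peptide binding to AP2; 0% = DMSO wells and 100% = excess unlabeled arrestin peptide control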); details: FITC arrestin peptide, at 10 µM, stronger effect = higher value, AP2 beta2 appendage fragment, R879A mutant
AP-2 complex subunit beta (Homo sapiens), sequence (P63010 whole entry, looked up, the tested form may be a part, one chain of several): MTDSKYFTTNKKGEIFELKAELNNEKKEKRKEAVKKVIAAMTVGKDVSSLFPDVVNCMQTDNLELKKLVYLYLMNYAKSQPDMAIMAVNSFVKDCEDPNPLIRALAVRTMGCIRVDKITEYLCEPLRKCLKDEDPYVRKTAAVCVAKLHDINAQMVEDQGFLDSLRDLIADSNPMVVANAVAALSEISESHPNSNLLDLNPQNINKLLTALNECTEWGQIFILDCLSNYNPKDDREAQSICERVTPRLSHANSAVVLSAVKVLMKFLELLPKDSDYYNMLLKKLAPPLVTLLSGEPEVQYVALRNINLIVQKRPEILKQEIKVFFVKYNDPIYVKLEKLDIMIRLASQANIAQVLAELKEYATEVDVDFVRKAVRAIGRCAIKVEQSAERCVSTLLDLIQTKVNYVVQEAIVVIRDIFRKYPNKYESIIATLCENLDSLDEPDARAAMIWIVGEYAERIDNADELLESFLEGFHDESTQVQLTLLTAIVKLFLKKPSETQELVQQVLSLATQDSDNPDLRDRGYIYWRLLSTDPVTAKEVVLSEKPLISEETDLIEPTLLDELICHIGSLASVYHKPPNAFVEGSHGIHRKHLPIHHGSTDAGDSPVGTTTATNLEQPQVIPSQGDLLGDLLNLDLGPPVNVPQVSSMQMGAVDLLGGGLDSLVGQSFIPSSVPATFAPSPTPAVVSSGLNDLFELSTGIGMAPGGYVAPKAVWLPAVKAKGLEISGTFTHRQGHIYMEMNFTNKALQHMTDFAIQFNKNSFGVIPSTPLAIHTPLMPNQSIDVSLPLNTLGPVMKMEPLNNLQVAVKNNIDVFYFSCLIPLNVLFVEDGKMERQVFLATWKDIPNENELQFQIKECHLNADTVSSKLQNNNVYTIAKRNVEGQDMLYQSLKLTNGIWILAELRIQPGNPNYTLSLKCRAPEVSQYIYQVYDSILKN

[12] = cytosolic pH regulators acting via V-ATPase – S. cerevisiae, pHLuorin, HTS validation (AID 504600; in the data active = response above about 15%;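 also: plate controls were DMSO for no effect and reference compound for full effect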); details: V-ATPase proton transport, at 10 µM, stronger effect = higher value
[13] = system: anti-desmoglein-3 scFv antibody binding to human DSG3; assay: blockers of pathogenic pemphigus antibody–desmoglein-3 binding – biochemical, validation compound set, bead-based, flow cytometry, pilot screen (AID 588368;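 active = binding below the plate cutoff, the plate median minus 3 SD, with a reading above zero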;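 also: signal is the median channel fluorescence of bead-bound GFP antibody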); details: Protein G beads, DSG3-Fc, scFv-GFP binding, at 10 µM, stronger effect = lower value
[14] = Nile Red efflux blockade in pump-expressing yeast – validation compound set, multiplex, phenotypic, pilot screen (AID 588506;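 active = efflux inhibition above 0.42, the validation set average plus 4 SD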;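 also: Nile Red retained in cells so higher fluorescence means more efflux inhibition; 0 = negative control wells and 1 = enniatin B 25 µM full block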); details: S. cerevisiae pump-expressing triplex, Nile Red efflux flow cytometry; at 10 µM; stronger effect = higher value; the pumps come from Candida albicans
[15] = target: ATP-binding cassette sub-family B member 6 (Homo sapiens) (UniProt Q9NP58); assay: blockers of ABCB6-driven porphyrin uptake – K562-ABCB6 cells, flow cytometry, validation set, pilot screen (AID 588550;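 active = inhibition above the screen-wide mean plus 3 SD, about 51%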;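 also: 0% = DMSO wells and 100% = benzethonium chloride 70 µM positive control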); details: K562-ABCB6 porphyrin accumulation, 1 h, at 10 µM, stronger effect = higher value
ATP-binding cassette sub-family B member 6 (Homo sapiens), sequence (Q9NP58 whole entry, looked up): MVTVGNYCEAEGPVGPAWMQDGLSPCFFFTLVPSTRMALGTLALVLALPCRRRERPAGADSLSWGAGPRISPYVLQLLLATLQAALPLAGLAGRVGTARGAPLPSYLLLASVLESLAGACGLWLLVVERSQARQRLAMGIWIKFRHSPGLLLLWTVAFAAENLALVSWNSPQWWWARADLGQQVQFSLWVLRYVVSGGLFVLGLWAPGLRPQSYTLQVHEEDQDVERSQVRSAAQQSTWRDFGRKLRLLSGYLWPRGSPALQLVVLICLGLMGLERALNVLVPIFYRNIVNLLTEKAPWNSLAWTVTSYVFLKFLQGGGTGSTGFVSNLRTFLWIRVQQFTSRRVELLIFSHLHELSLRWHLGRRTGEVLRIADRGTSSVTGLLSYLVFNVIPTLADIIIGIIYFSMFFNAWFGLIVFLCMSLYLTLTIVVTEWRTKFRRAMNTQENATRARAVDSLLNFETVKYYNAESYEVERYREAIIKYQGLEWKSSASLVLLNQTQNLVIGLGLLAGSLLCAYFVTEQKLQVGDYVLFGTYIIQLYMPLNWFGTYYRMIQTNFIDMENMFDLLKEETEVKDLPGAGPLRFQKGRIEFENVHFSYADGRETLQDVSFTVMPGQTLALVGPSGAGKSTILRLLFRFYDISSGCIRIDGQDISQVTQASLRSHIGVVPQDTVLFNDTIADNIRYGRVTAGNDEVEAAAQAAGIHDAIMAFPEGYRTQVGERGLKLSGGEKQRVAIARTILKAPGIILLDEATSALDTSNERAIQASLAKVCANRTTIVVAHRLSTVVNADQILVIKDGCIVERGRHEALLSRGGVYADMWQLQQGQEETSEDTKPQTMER

[16] = AML differentiation inducers, ER-HoxA9 marrow cells – cell-based, GFP/MAC1 double positive, flow cytometry, validation set, primary screen (AID 588685;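 active = differentiation response of at least 50%, scaled between solvent and reference control, from cells with both markers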;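 also: compound exposure lasts four days before antibody staining and flow analysis; 0% = DMSO wells and 100% = 5 µM fulvestrant positive control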); details: stronger effect = higher value, normalized: vehicle 0, fulvestrant 100

O=C1OC(c2ccccc2)=C/C1=C/c1cccs1
64.9%: double positive events [6]
inactive: percent of DMSO control GFP [1] 106% | GFP response vs DMSO [2] 99.3% | percent response of DMSO control [3] 105% | GFP response vs DMSO [4] 86.1% | GFP response, % of DMSO [5] 97.3% | vesicle binding response [6] 212% | inhibition [7] -2.53% | superoxide response (% of plate) [8] 97.6% | aptamer binding inhibition [9] 1% | response [10] -7.02% | inhibition [11] 6.48% | response [12] -2.38% | binding (% of control) [13] 93.3% | efflux inhibition (fraction of control) [14] -0.1 | inhibition [15] -5% | differentiation response [16] 3.18%

CC(C)(C)OC(=O)N1CC(O)CC1C(=O)OCC(=O)c1ccc(Cl)cc1 (stereo not given)
inactive: percent of DMSO control GFP [1] 105% | GFP response vs DMSO [2] 98.3% | percent response of DMSO control [3] 113% | GFP response vs DMSO [4] 90.7% | GFP response, % of DMSO [5] 105% | vesicle binding response [6] 222% | inhibition [7] 2.66% | superoxide response (% of plate) [8] 105% | aptamer binding inhibition [9] 0% | response [10] -16.2% | inhibition [11] -13.3% | response [12] 2.73% | binding (% of control) [13] 98.2% | efflux inhibition (fraction of control) [14] 0.14 | inhibition [15] -6% | differentiation response [16] 8.06%
61.3%: double positive events [6]

CC(=O)NC(Cc1c[nH]c2ccccc12)C(=O)N/N=C/c1ccccc1 (stereo not given)
62.8%: double positive events [6]
active: inhibition [11] 60.7%
inactive: percent of DMSO control GFP [1] 98.6% | GFP response vs DMSO [2] 108% | percent response of DMSO control [3] 104% | GFP response vs DMSO [4] 99.1% | GFP response, % of DMSO [5] 98.6% | vesicle binding response [6] 200% | inhibition [7] -15.8% | superoxide response (% of plate) [8] 98% | aptamer binding inhibition [9] -3% | response [10] -1.6% | response [12] -13.1% | binding (% of control) [13] 104% | efflux inhibition (fraction of control) [14] 0 | inhibition [15] -12% | differentiation response [16] -3.11%

COc1ccc(C(=O)c2oc3ccc(Br)cc3c2NC(C)=O)cc1
61.7%: double positive events [6]
inactive: percent of DMSO control GFP [1] 90.9% | GFP response vs DMSO [2] 122% | percent response of DMSO control [3] 112% | GFP response vs DMSO [4] 82% | GFP response, % of DMSO [5] 97.5% | vesicle binding response [6] 140% | inhibition [7] 4.52% | superoxide response (% of plate) [8] 104% | aptamer binding inhibition [9] 1% | response [10] -11.6% | inhibition [11] 3.03% | response [12] 3.34% | binding (% of control) [13] 96.9% | efflux inhibition (fraction of control) [14] -0.02 | inhibition [15] 8% | differentiation response [16] -0.82%

CC(C)COC(=O)C1C(=O)CC(C)(O)C(C(=O)OCC(C)C)C1c1cccnc1 (stereo not given)
59.8%: double positive events [6]
inactive: percent of DMSO control GFP [1] 90.4% | GFP response vs DMSO [2] 118% | percent response of DMSO control [3] 102% | GFP response vs DMSO [4] 74.3% | GFP response, % of DMSO [5] 88.4% | vesicle binding response [6] 203% | inhibition [7] 8.4% | superoxide response (% of plate) [8] 113% | aptamer binding inhibition [9] 2% | response [10] -11.2% | inhibition [11] 2.38% | response [12] 2.35% | binding (% of control) [13] 102% | efflux inhibition (fraction of control) [14] -0.06 | inhibition [15] 18% | differentiation response [16] -3.28%

CCOC(=O)C1C2C=CC3(CN(c4ccc(Cl)c(F)c4)C(=O)C13)O2 (stereo not given)
58.3%: double positive events [6]
inactive: percent of DMSO control GFP [1] 100% | GFP response vs DMSO [2] 99.3% | percent response of DMSO control [3] 95.4% | GFP response vs DMSO [4] 96.6% | GFP response, % of DMSO [5] 94.6% | vesicle binding response [6] 171% | inhibition [7] -9.79% | superoxide response (% of plate) [8] 105% | aptamer binding inhibition [9] 1% | response [10] 1.75% | inhibition [11] 36.1% | response [12] -0.79% | binding (% of control) [13] 100% | efflux inhibition (fraction of control) [14] 0.33 | inhibition [15] 2% | differentiation response [16] 12%

COc1ccccc1N=CC1=C(O)CC(c2ccccc2)CC1=O (stereo not given)
64.4%: double positive events [6]
inactive: percent of DMSO control GFP [1] 92.6% | GFP response vs DMSO [2] 111% | percent response of DMSO control [3] 96.6% | GFP response vs DMSO [4] 82.5% | GFP response, % of DMSO [5] 88.9% | vesicle binding response [6] 153% | inhibition [7] -36.2% | superoxide response (% of plate) [8] 95.6% | aptamer binding inhibition [9] 2% | response [10] 1.28% | inhibition [11] -4.2% | response [12] 4.13% | binding (% of control) [13] 103% | efflux inhibition (fraction of control) [14] -0.24 | inhibition [15] 12% | differentiation response [16] 2.46%

C[C@H]([C@@H](N)C(=O)N[C@@H](C(=O)O)[C@@H]1O[C@H](n2ccc(=O)[nH]c2=O)[C@@H](O)[C@H]1O)[C@@H](O)c1ccc(O)cn1
59.1%: double positive events [6]
inactive: percent of DMSO control GFP [1] 91.5% | GFP response vs DMSO [2] 130% | percent response of DMSO control [3] 93.9% | GFP response vs DMSO [4] 82.5% | GFP response, % of DMSO [5] 84.5% | vesicle binding response [6] 184% | inhibition [7] -9.06% | superoxide response (% of plate) [8] 117% | aptamer binding inhibition [9] 7% | response [10] -4.72% | inhibition [11] 5.36% | response [12] 2.7% | binding (% of control) [13] 104% | efflux inhibition (fraction of control) [14] -0.06 | inhibition [15] 9% | differentiation response [16] 4.09%

Nc1ccc(S(N)(=O)=O)cc1N
66.3%: double positive events [6]
inactive: percent of DMSO control GFP [1] 98.1% | GFP response vs DMSO [2] 119% | percent response of DMSO control [3] 99.2% | GFP response vs DMSO [4] 84.7% | GFP response, % of DMSO [5] 91.7% | vesicle binding response [6] 202% | inhibition [7] 3.55% | superoxide response (% of plate) [8] 82.8% | aptamer binding inhibition [9] 3% | response [10] 31.7% | inhibition [11] 7.24% | response [12] 0.32% | binding (% of control) [13] 103% | efflux inhibition (fraction of control) [14] -0.28 | inhibition [15] 14% | differentiation response [16] 2.46%

O=C(Nc1nc2ccccc2s1)c1ccc(F)cc1
inactive: percent of DMSO control GFP [1] 100% | GFP response vs DMSO [2] 106% | percent response of DMSO control [3] 102% | GFP response vs DMSO [4] 109% | GFP response, % of DMSO [5] 105% | vesicle binding response [6] 297% | inhibition [7] -4.52% | superoxide response (% of plate) [8] 103% | aptamer binding inhibition [9] 3% | response [10] -12.7% | inhibition [11] -2.74% | response [12] 4.11% | binding (% of control) [13] 101% | efflux inhibition (fraction of control) [14] -0.13 | inhibition [15] 9% | differentiation response [16] -4%
59.5%: double positive events [6]

Reference: PubChem BioAssay
